Source: PubChem
Tat export inh: E. coli Tat transport inhibition; E. coli MC4100 TorA-mCherry Tat export, fluorescence; inhibition, % at 10 µM; hit rate 0.036% among 340,000; AID 488895;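 active means mean replicate inhibition at least 50% and at least half of replicates individually reaching 50%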;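 further: exported cargo escapes ClpAP degradation while cytoplasmic cargo is degraded and loses fluorescence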
phage Ecoli inh: E. coli growth loss with phage present | growth absorbance | inhibition, % at 11.9 µM | hit rate 0.26% among 360,000 | AID 651602; in the data active means inhibition above about 11%
E coli growth-1: E. coli growth inhibition; hit rate 0.21% among 330,000; OD600 absorbance (test concentration not listed); Escherichia coli growth, OD600, 23 h; active compounds read low; AID 1053175;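 active means OD600 absorbance below the run mean of sample wells minus 3.6 SD, in any replicate, cut at about 0.56 in these data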
E coli growth-2: reduces bacterial viability in AddAB counter-screen; E. coli V3065 growth, OD600 absorbance, 18 h; AID 449728; inhibition, % at 11.9 µM; hit rate 0.27% among 330,000;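 active means inhibition above the campaign's mean inhibition across all tested compounds plus 3 SD, cut at about 9.9% in these data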;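 further: uninfected addAB+ strain grown without phage in ampicillin broth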
AddAB inh: less growth of phage-infected E. coli with AddAB; E. coli expressing H. pylori AddAB, absorbance growth; inhibition, % at 11.9 µM; hit rate 0.29% among 330,000; AID 435030; in the data active means inhibition above about 12%
AddAB conf: growth loss of T4-infected E. coli expressing H. pylori AddAB, confirmed | inhibition, % at 11.9 µM | E. coli V3065 expressing H. pylori AddAB, T4 phage, OD; T4 phage with gene 2 nonsense mutations | AID 488942 | hit rate 64% among 880 | shares compounds with AddAB inh;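 active means mean inhibition above a set limit taken from the earlier primary screen, cut at about 13% in these data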;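 further: higher means less bacterial growth since AddAB block lets phage replicate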
RecBCD counter: counter-screen: growth loss of RecBCD+ E. coli with mutant T4 phage. shares compounds with AddAB inh. inhibition, % at 11.9 µM. E. coli V66 + mutant T4 phage, OD growth. hit rate 73% among 880;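 active means mean inhibition above the mean of solvent-only control wells plus 3 SD, cut at about 4% in these data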;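 further: optical density read after an 18 h incubation at 37 °C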
bact viab count: counter-screen: bacterial growth inhibition; AID 488956; shares compounds with AddAB inh; hit rate 35% among 880; bacterial viability, absorbance (AddAB counterscreen); inhibition, % at 11.9 µM; in the data active means inhibition above about 25%
Each line names hits and unclear results; the compound was inactive in the other large screens (follow-up assays come after a bar, where shown). Only some compounds are listed: those with a hit (about 0.51% of all), similar ones and a draw of the others.

O=S(=O)(Nc1ncccn1)c1ccccc1	none
CCOC(=O)c1sc(NC(=O)Nc2ccccc2)cc1C	E coli growth-1 0.53
O=C1c2ccccc2NC(c2ccc(-c3ccccc3F)o2)N1O (stereo not given)	E coli growth-2 12
CC1CCc2nc(C(C#N)=Cc3ccncc3)sc2C1 (stereo not given)	none (no result: Tat export inh, phage Ecoli inh, E coli growth-2, AddAB inh)
O=C(NCc1cccs1)C1CCN(S(=O)(=O)c2cccc3cccnc23)CC1	AddAB inh 17 | AddAB conf inactive | RecBCD counter inactive | bact viab count inactive
CC(=O)NC1CCCN(O)C(=O)/C=C(\C)CCOC(=O)C(NC(C)=O)CCCN(O)C(=O)/C=C(\C)CCOC(=O)C(NC(C)=O)CCCN(O)C(=O)/C=C(\C)CCOC1=O (stereo not given)	E coli growth-2 16, AddAB inh 21 (no result: Tat export inh, phage Ecoli inh, E coli growth-1) | AddAB conf 14 | RecBCD counter 15 | bact viab count inactive
O=C(Nc1nnc(N2CCCCCC2)s1)c1cc(-c2ccc(Br)cc2)on1	none
CC1COC(=O)C(Cc2ccc(F)cc2)CCC=CCC(CC(=O)N(CCO)Cc2ccccc2)C(=O)N1 (stereo not given)	none (no result: Tat export inh, phage Ecoli inh, E coli growth-2, AddAB inh)
O=C(CSc1nc2ccccc2o1)Nc1ccc(N2CCOCC2)cc1	E coli growth-2 13, AddAB inh 13 | AddAB conf 15 | RecBCD counter 9.7 | bact viab count inactive
CC(=O)OCC1=C(C(=O)O)N2C(=O)[C@@H](NC(=O)Cc3cccs3)[C@H]2SC1	E coli growth-1 0.046
Nc1ccc(CCC(=O)N2CCCC2)cc1	none (no result: E coli growth-2, AddAB inh)
COc1c(N2CCNC(C)C2)c(F)cc2c(=O)c(C(=O)O)cn(C3CC3)c12 (stereo not given)	E coli growth-1 0.061, E coli growth-2 102, AddAB inh 100 (no result: Tat export inh, phage Ecoli inh) | AddAB conf 101 | RecBCD counter 101 | bact viab count 103
Cc1ccc(NC(=O)CCNC(=O)c2ccco2)cc1	AddAB inh 15 | AddAB conf inactive | RecBCD counter inactive | bact viab count inactive
CC(C)(C)OC(=O)CC1CC=CCC(CC(=O)NCCO)C(=O)NC(c2ccccc2)COC1=O (stereo not given)	none (no result: Tat export inh, phage Ecoli inh, E coli growth-2, AddAB inh)
CC(C)(C)NC(=O)C=Cc1ccc(C(F)(F)F)cc1	none (no result: Tat export inh, phage Ecoli inh, E coli growth-2, AddAB inh)
NC(=O)C1CCOc2c(I)cc([N+](=O)[O-])cc2C(=O)NC(CO)C(=O)NCC(=O)N1 (stereo not given)	none (no result: Tat export inh, phage Ecoli inh, E coli growth-2, AddAB inh)
CCN1CCN(C(=O)N(c2ccccc2)c2ccccc2)CC1	none
O=c1nccc(N/N=C/c2ccccc2O)[nH]1	none (no result: E coli growth-1, E coli growth-2, AddAB inh)
CCC[C@@H](CN1CCC[C@H]1CN1C(N)=NC[C@H]1CC(C)C)N1C[C@@H]([C@H](C)CC)N(CCc2ccc(Cl)c(Cl)c2)C1=N	E coli growth-1 0.078, E coli growth-2 16, AddAB inh 13 | AddAB conf inactive | RecBCD counter inactive | bact viab count inactive
CN(C)N=Nc1nc[nH]c1C(N)=O	E coli growth-2 12, AddAB inh 18 | AddAB conf 74 | RecBCD counter 4.0 | bact viab count 40
CCc1nnc(NS(=O)(=O)c2ccc(N/C=C/C(=O)c3ccc(C)cc3)cc2)s1	E coli growth-2 11, AddAB inh 17 (no result: E coli growth-1) | AddAB conf inactive | RecBCD counter inactive | bact viab count inactive
O=C(Nc1cc(C(F)(F)F)ccc1-n1cncn1)c1ccc([N+](=O)[O-])o1	E coli growth-2 14, AddAB inh 18 | AddAB conf 73 | RecBCD counter 5.7 | bact viab count inactive
Cc1ccc(Nc2nc(N)c3ccccc3n2)cc1Cl	E coli growth-1 0.444
CC(=O)c1c(C)n([O-])c2ccc(C)cc2[n+]1=O	E coli growth-1 0.43, E coli growth-2 24, AddAB inh 23 | AddAB conf 68 | RecBCD counter 8.3 | bact viab count 53
COc1ccc2c(c1)OC(c1cccc(C(F)(F)F)c1)C(O)C2=O (stereo not given)	none (no result: Tat export inh, phage Ecoli inh, E coli growth-2, AddAB inh)
CN(C)C=NC(=S)Nc1ccc(F)cc1	none (no result: Tat export inh, phage Ecoli inh, E coli growth-2, AddAB inh)
CCn1cc(C(=O)NCC(C)C)c(=O)c2cc(F)c(N3CCN(C(=O)c4ccco4)CC3)cc21	none
CCC(C)Sc1ccc(C2N[C@@](CC(C)C)(C(=O)OC)C3C(=O)N(CC)C(=O)C23)cc1 (stereo not given in full)	none (no result: Tat export inh, phage Ecoli inh, E coli growth-2, AddAB inh)
Oc1c(Br)cc(Br)cc1/C=N/NC(=S)N[C@H]1CC2C=CC1C2 (stereo not given in full)	E coli growth-2 10 (no result: E coli growth-1)
COC(=O)C1=C(C)N(Cc2ccccc2C(F)(F)F)C(=NCc2cccc(C(F)(F)F)c2)NC1c1ccc(C(F)(F)F)cc1 (stereo not given)	none (no result: Tat export inh, E coli growth-1, E coli growth-2, AddAB inh)
O=C1/C(=C/c2cccnc2)Oc2cc(OS(=O)(=O)c3ccccc3)ccc21	Tat export inh inconclusive (no result: phage Ecoli inh)
Cc1ccc(NC(=O)c2ccc([N+](=O)[O-])o2)cc1C	E coli growth-1 0.47, E coli growth-2 31, AddAB inh 27 | AddAB conf 98 | RecBCD counter 11 | bact viab count 31
COc1ccc(C(NC(C)=O)c2ccc3cccnc3c2O)c(OC)c1 (stereo not given)	AddAB inh 12 (no result: phage Ecoli inh) | AddAB conf inactive | RecBCD counter 6.8 | bact viab count inactive
Clc1cc2cccnc2c2ncccc12	E coli growth-1 0.53
C=CCSc1nc2sc(C)c(C)c2c(=O)[nH]1	AddAB inh 17 | AddAB conf inactive | RecBCD counter inactive | bact viab count inactive
Cc1cc2ccccn2c1C(=O)c1ccc([N+](=O)[O-])o1	phage Ecoli inh 12, E coli growth-2 20, AddAB inh 40 | AddAB conf 95 | RecBCD counter 8.4 | bact viab count 40
CC1NC(=O)C(CCC(N)=O)NC(=O)c2cc([N+](=O)[O-])cc(I)c2NCCCC(C(N)=O)NC1=O (stereo not given)	none (no result: Tat export inh, phage Ecoli inh, E coli growth-2, AddAB inh)
COc1ccc(N2CCN(C(=O)CSc3nnc4c(C)cc5c(C)cc(C)cc5n34)CC2)cc1	E coli growth-2 94, AddAB inh 96 | AddAB conf inactive | RecBCD counter inactive | bact viab count inactive
NC(=O)C1CC2(CC(c3cccc(NC(=O)C4CCC(=O)N4)c3)=NO2)CN1C(=O)c1ccccc1C(=O)c1ccccc1 (stereo not given)	none (no result: Tat export inh, phage Ecoli inh, E coli growth-2, AddAB inh)
O=C(C=Cc1ccc(F)cc1)NC(Cc1c[nH]c2ccccc12)C(=O)O (stereo not given)	none (no result: Tat export inh, phage Ecoli inh, E coli growth-2, AddAB inh)
CCn1cc(C(=O)NCc2ccco2)c(=O)c2cc(F)c(N3CCN(C(=O)c4ccco4)CC3)cc21	E coli growth-1 0.45, E coli growth-2 50, AddAB inh 49 | AddAB conf 102 | RecBCD counter 4.0 | bact viab count 76
Cc1c(Cl)cccc1NC(=S)NCc1ccccc1Cl	AddAB inh 18 | AddAB conf 17 | RecBCD counter 23 | bact viab count inactive
COc1ccc(C2CC(=O)C=C(c3ccc4ccccc4c3)C2)cc1OC (stereo not given)	none (no result: Tat export inh, phage Ecoli inh, E coli growth-2, AddAB inh)
O=C(COc1c(Br)cc(Br)c2cccnc12)N1CCCCC1	none
